Measured values: article PMC7862700, “An all-to-all approach to the identification of sequence-specific readers for epigenetic DNA modifications on cytosine”

Experiments:
Test in all cases: DAPPL (digital affinity profiling via proximity ligation, sequencing); 10 mM Tris-HCl pH 7.5, 50 mM NaCl, 1 mM DTT, 4% glycerol, room temperature, 30 min; GST-TFs on glutathione beads, 16-mer random dsDNA library, 0.1% formaldehyde crosslink after washing; high values mean tight binding
Conditions in all cases: protein: recombinant; tags: N-terminal GST; dsDNA, one strand shown
ERF = molecular target: T1, ERF (Homo sapiens, UniProt P50548 1-548)
T1 sequence: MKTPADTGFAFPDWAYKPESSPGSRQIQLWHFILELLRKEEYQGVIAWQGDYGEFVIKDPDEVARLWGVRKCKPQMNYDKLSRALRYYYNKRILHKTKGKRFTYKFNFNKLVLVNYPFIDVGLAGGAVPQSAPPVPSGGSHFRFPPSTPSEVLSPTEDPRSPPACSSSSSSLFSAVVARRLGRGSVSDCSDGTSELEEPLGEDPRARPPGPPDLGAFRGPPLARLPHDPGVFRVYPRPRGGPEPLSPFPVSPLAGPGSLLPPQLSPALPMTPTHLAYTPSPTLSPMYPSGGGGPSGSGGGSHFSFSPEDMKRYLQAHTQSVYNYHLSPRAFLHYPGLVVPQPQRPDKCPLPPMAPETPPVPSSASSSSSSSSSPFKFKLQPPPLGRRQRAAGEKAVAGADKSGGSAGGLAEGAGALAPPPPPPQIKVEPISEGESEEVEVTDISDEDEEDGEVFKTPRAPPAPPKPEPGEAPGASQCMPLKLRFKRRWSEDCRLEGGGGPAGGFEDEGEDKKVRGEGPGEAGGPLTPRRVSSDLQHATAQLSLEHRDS
Procedure, shortened: (§1)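 After expression in yeast as GST fusions, human transcription factors were bound to glutathione beads, DNA-barcoded and mixed with a tag-only sample. The pools were incubated with 200 nmole of a 16-mer random double-stranded DNA library in Tris/NaCl/DTT/glycerol buffer (30 min, room temperature), washed and crosslinked with 0.1% formaldehyde. Proximity ligation with BsaI/T4 ligase ran for 1 h at 37 °C, before PCR amplification and sequencing on an Illumina NextSeq500. Binding signal is a hexamer's read frequency for a factor divided by its frequency for the tag-only sample.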

ETV3L = molecular target: T2, ETV3L (Homo sapiens, UniProt Q6ZN32 1-361)
T2 sequence: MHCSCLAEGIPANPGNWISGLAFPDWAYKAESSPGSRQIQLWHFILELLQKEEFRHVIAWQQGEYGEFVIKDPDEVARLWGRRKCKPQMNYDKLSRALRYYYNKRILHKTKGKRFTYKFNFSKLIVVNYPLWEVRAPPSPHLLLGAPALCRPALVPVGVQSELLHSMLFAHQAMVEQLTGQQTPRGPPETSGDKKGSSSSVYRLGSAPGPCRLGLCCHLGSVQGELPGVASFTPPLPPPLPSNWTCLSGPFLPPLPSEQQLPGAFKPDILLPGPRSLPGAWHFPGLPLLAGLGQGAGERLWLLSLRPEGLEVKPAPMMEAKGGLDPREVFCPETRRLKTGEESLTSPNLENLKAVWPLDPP
Procedure, shortened: as §1

ETS2 = molecular target: T3, ETS2 (Homo sapiens, UniProt P15036 1-469)
T3 sequence: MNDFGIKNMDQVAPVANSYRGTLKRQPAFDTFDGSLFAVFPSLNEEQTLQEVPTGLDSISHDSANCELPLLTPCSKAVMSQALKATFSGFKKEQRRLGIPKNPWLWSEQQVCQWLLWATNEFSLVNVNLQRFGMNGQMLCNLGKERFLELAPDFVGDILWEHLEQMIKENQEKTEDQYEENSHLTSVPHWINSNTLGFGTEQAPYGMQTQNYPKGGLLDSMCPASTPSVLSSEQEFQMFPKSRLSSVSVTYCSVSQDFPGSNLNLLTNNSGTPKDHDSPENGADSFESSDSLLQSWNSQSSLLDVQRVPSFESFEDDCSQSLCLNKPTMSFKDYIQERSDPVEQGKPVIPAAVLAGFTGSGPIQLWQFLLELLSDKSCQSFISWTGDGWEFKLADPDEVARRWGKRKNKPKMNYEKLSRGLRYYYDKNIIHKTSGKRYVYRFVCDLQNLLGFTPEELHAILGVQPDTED
Procedure, shortened: as §1

SPDEF = molecular target: T4, SPDEF (Homo sapiens, UniProt O95238 1-335)
T4 sequence: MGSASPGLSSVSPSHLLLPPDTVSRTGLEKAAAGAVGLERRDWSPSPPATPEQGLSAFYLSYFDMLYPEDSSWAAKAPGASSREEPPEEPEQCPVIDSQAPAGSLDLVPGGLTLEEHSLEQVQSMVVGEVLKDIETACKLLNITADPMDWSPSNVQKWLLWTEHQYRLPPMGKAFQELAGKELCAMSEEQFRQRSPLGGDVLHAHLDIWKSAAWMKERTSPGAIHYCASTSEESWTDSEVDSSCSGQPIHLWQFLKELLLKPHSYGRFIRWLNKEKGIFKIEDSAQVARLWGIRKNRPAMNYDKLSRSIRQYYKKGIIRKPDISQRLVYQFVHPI
Procedure, shortened: as §1

ETV7 = molecular target: T5, ETV7 (Homo sapiens, UniProt Q9Y603 1-341)
T5 sequence: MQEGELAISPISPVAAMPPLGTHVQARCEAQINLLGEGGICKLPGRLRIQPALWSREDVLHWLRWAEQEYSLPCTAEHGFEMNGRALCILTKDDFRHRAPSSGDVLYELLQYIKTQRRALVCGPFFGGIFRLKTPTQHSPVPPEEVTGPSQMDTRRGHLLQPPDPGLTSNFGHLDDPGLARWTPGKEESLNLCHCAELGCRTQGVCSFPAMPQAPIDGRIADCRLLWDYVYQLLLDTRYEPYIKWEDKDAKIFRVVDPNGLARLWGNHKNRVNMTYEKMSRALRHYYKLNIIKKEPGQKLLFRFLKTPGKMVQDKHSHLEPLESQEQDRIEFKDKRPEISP
Procedure, shortened: as §1

ELF5 = molecular target: T6, ELF5 (Homo sapiens, UniProt Q9UKW6-2 1-255)
T6 sequence: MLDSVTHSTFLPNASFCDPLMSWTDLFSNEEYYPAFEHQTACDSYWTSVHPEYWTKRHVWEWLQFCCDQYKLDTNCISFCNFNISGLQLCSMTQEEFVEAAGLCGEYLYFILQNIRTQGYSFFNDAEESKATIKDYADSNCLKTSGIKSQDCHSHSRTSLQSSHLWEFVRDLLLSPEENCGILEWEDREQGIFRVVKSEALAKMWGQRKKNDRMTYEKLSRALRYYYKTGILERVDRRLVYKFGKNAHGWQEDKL
Procedure, shortened: as §1

ETV3 = molecular target: T7, ETV3 (Homo sapiens, UniProt P41162-2 1-143)
T7 sequence: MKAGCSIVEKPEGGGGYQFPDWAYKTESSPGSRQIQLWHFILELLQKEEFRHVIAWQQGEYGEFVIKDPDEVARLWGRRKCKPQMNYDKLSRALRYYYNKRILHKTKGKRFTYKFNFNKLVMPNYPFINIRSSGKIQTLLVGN
Procedure, shortened: as §1

ETV6 = ETV6 (Homo sapiens, UniProt P41212 1-452)
Procedure, shortened: as §1

Sequence of ETV6 (P41212 whole entry): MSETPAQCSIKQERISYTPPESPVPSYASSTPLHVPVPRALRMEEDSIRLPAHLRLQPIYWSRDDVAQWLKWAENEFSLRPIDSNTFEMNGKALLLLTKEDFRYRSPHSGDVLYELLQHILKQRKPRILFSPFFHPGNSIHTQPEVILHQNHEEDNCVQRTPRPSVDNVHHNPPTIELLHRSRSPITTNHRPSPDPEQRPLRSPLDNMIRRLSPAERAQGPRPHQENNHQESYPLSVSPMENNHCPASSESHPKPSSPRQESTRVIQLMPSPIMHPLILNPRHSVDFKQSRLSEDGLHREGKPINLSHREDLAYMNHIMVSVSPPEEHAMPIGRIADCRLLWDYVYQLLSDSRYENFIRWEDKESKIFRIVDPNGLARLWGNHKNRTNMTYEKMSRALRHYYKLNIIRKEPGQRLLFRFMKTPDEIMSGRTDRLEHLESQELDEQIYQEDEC

Sequence	binding signal (ERF)	binding signal (ETV3L)	binding signal (ETS2)	binding signal (SPDEF)	binding signal (ETV7)	binding signal (ELF5)	binding signal (ETV3)	binding signal (ETV6)
TATCCG	2.52 fold enrichment (6-mer frequency, TF over GST control)	2.45 fold enrichment (6-mer frequency, TF over GST control)	2.55 fold enrichment (6-mer frequency, TF over GST control)	3.8 fold enrichment (6-mer frequency, TF over GST control)	2.1 fold enrichment (6-mer frequency, TF over GST control)	3.31 fold enrichment (6-mer frequency, TF over GST control)	2.57 fold enrichment (6-mer frequency, TF over GST control)	2.38 fold enrichment (6-mer frequency, TF over GST control)
TCTTTG	1.2 fold enrichment (6-mer frequency, TF over GST control)	1.24 fold enrichment (6-mer frequency, TF over GST control)	1.19 fold enrichment (6-mer frequency, TF over GST control)	1.06 fold enrichment (6-mer frequency, TF over GST control)	1.27 fold enrichment (6-mer frequency, TF over GST control)	1.09 fold enrichment (6-mer frequency, TF over GST control)	1.21 fold enrichment (6-mer frequency, TF over GST control)	1.16 fold enrichment (6-mer frequency, TF over GST control)
TACTCC	1.34 fold enrichment (6-mer frequency, TF over GST control)	1.26 fold enrichment (6-mer frequency, TF over GST control)	1.37 fold enrichment (6-mer frequency, TF over GST control)	1.29 fold enrichment (6-mer frequency, TF over GST control)	1.21 fold enrichment (6-mer frequency, TF over GST control)	1.15 fold enrichment (6-mer frequency, TF over GST control)	1.33 fold enrichment (6-mer frequency, TF over GST control)	1.23 fold enrichment (6-mer frequency, TF over GST control)
TTCCCG	1.75 fold enrichment (6-mer frequency, TF over GST control)	1.9 fold enrichment (6-mer frequency, TF over GST control)	1.97 fold enrichment (6-mer frequency, TF over GST control)	2.05 fold enrichment (6-mer frequency, TF over GST control)	1.88 fold enrichment (6-mer frequency, TF over GST control)	2.91 fold enrichment (6-mer frequency, TF over GST control)	1.92 fold enrichment (6-mer frequency, TF over GST control)	2.15 fold enrichment (6-mer frequency, TF over GST control)
AACTCG	1.44 fold enrichment (6-mer frequency, TF over GST control)	1.43 fold enrichment (6-mer frequency, TF over GST control)	1.31 fold enrichment (6-mer frequency, TF over GST control)	1.31 fold enrichment (6-mer frequency, TF over GST control)	1.33 fold enrichment (6-mer frequency, TF over GST control)	1.35 fold enrichment (6-mer frequency, TF over GST control)	1.4 fold enrichment (6-mer frequency, TF over GST control)	1.33 fold enrichment (6-mer frequency, TF over GST control)
ATACAA	1.15 fold enrichment (6-mer frequency, TF over GST control)	1.12 fold enrichment (6-mer frequency, TF over GST control)	1.19 fold enrichment (6-mer frequency, TF over GST control)	1.14 fold enrichment (6-mer frequency, TF over GST control)	1.14 fold enrichment (6-mer frequency, TF over GST control)	1.08 fold enrichment (6-mer frequency, TF over GST control)	1.08 fold enrichment (6-mer frequency, TF over GST control)	1.12 fold enrichment (6-mer frequency, TF over GST control)
CAATTA	1.13 fold enrichment (6-mer frequency, TF over GST control)	1.11 fold enrichment (6-mer frequency, TF over GST control)	1.16 fold enrichment (6-mer frequency, TF over GST control)	1.06 fold enrichment (6-mer frequency, TF over GST control)	1.15 fold enrichment (6-mer frequency, TF over GST control)	1.13 fold enrichment (6-mer frequency, TF over GST control)	1.18 fold enrichment (6-mer frequency, TF over GST control)	1.05 fold enrichment (6-mer frequency, TF over GST control)
